Assays:
Conditions in all cases: concentration: 1 μM, replicates: in singlicate; n = 1
AURKC = tested on: AURKC
AXL = tested on: AXL
BIKE = tested on: T1, BIKE
T1 construct: gene BMP2K

BLK = tested on: BLK
BMPR1A = tested on: BMPR1A
BMPR1B = tested on: BMPR1B
BMPR2 = tested on: BMPR2
BMX = tested on: BMX
BRAF = tested on: BRAF
BRK = tested on: T2, BRK
T2 construct: gene PTK6
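Also: KINOMEscan kinase panel screen.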

Structure (SMILES) | %Inh (AURKC) | %Inh (AXL) | %Inh (BIKE) | %Inh (BLK) | %Inh (BMPR1A) | %Inh (BMPR1B) | %Inh (BMPR2) | %Inh (BMX) | %Inh (BRAF) | %Inh (BRK)
Cc1cc(N2CCC(NS(=O)(=O)c3ccc(F)cc3)CC2)nc(Nc2cccc(C#N)c2)n1.O=C(O)C(F)(F)F [GSK1653537] | 18% | 7% | 21% | 25% | 0% | 0% | 0% | 14% | 0% | 21%
O=C(Nc1ccccc1)Nc1ccc(Oc2ccc3nccn3n2)cc1 | 16% | 0% | 0% | 13% | 18% | 6% | 0% | 8% | 0% | 0%
O=C(NCCCN1CCCC1=O)c1cnc(NCc2cc(Cl)ccc2Cl)nc1NC1CCNCC1 | 0% | 41% | 4% | 0% | 6% | 0% | 0% | 0% | 39% | 0%
Cl.c1ccc(Cn2ccc3cc(Nc4ncnc5ccccc45)ccc32)cc1 [GW275568] | 0% | 0% | 13% | 0% | 0% | 0% | 13% | 18% | 0% | 0%
O=C(Nc1n[nH]c2nc(-c3ccco3)c(Br)cc12)c1ccc(CN2CCCC2)cc1.O=C(O)[C@H](O)[C@@H](O)C(=O)O [SB-742352] | 0% | 51% | 0% | 0% | 0% | 0% | 0% | 8% | 0% | 0%
Cc1ccc(NC(=O)c2cccc(C#N)c2)cc1-c1ccc(C(=O)Nc2ccncc2)cc1 [GSK1398463] | 6% | 11% | 24% | 31% | 0% | 0% | 0% | 26% | 29% | 14%
CCC(CC)(CC)n1cnc2c(N)ncnc21 [SKF-97620] | 0% | 0% | 0% | 0% | 7% | 16% | 53% | 0% | 10% | 0%
Cc1ccc(O)cc1Nc1cc(C(F)(F)F)nc2ccc(-c3ccncc3)cc12 [GW630823] | 5% | 0% | 7% | 12% | 0% | 0% | 0% | 17% | 0% | 11%
CSc1ccc(NC2=C(c3ccccc3Cl)C(=O)NC2=O)cc1 [SB-342411] | 13% | 3% | 19% | 0% | 0% | 0% | 5% | 34% | 21% | 14%
Nc1nc(-c2ccc3c(N)n[nH]c3c2)cc(N2CCCCC2)n1 [GSK2228768] | 23% | 0% | 56% | 4% | 0% | 0% | 0% | 0% | 0% | 0%
Fc1ccc(-c2ncn(CCCNCc3ccccc3)c2-c2ccncc2)cc1 | 0% | 18% | 0% | 7% | 13% | 24% | 16% | 7% | 16% | 3%
COC(=O)c1c(-c2ccccc2)c2cc(Cl)ccc2c(=O)n1Cc1ccc(S(C)(=O)=O)cc1 | 0% | 0% | 0% | 0% | 0% | 5% | 0% | 17% | 65% | 7%
O=C(c1ccc(-c2cc(-c3c[nH]nc3-c3ccccn3)ccn2)cc1)N1CCCC1 [GW792479] | 0% | 0% | 18% | 9% | 0% | 9% | 0% | 12% | 0% | 0%
Nc1nc(-c2cccnc2)c(-c2ccnc3ccccc23)s1 [GW684083] | 10% | 7% | 34% | 58% | 0% | 55% | 28% | 34% | 0% | 9%
Nc1n[nH]c2nnc(-c3ccccc3)cc12 [SB-517389] | 0% | 0% | 0% | 0% | 4% | 0% | 0% | 0% | 0% | 20%
O=C(Nc1ccccc1F)NC1CCN(c2ccnc(Nc3ccc(F)cc3)n2)C1 (stereo not shown) [GSK1379722] | 30% | 0% | 8% | 16% | 0% | 0% | 13% | 7% | 7% | 5%
O=c1cc(N2CCOCC2)nc2n(Cc3cccc(Cl)c3)ccn12 [GSK2296823] | 1% | 0% | 20% | 9% | 0% | 0% | 0% | 20% | 10% | 7%

Structure (SMILES) | %Inh (AURKC) | %Inh (AXL) | %Inh (BIKE) | %Inh (BLK) | %Inh (BMPR1A) | %Inh (BMPR1B) | %Inh (BMPR2) | %Inh (BMX) | %Inh (BRAF) | %Inh (BRK)
Cl.Fc1ccccc1COc1ccc(Nc2ncnc3ccc(-c4nnc(C(F)(F)F)o4)cc23)cc1Cl [GW424170] | 0% | 0% | 9% | 21% | 0% | 0% | 5% | 1% | 0% | 6%
Fc1cccc(COc2ccc(Nc3ncnc4sc(-c5ccc[nH]5)cc34)cc2Cl)c1 [GW707818] | 9% | 0% | 24% | 0% | 25% | 0% | 1% | 6% | 0% | 0%
Clc1ccc(-c2cc(-c3c[nH]nc3-c3ccccn3)ccn2)cc1 [GW681251] | 17% | 0% | 23% | 35% | 0% | 0% | 0% | 10% | 0% | 0%
Cc1cccc(-c2nc(Nc3ccc4[nH]nnc4c3)c3ccccc3n2)n1 [GW867587] | 0% | 0% | 0% | 3% | 0% | 0% | 8% | 0% | 0% | 0%
Fc1ccc(Nc2nccc(-c3c(-c4ccc(Cl)cc4)nn4ncccc34)n2)cc1F [GW829058] | 0% | 1% | 0% | 0% | 18% | 18% | 32% | 5% | 37% | 6%
CCc1nc(-c2cccc(C)c2)c(-c2ccnc(NC(=O)c3ccccc3)c2)s1 | 0% | 0% | 0% | 16% | 0% | 9% | 8% | 0% | 17% | 0%
Cl.Cl.c1ccc(-c2cc3ccncc3cc2OC2CCNCC2)cc1 [GSK1122999] | 28% | 27% | 27% | 41% | 0% | 0% | 0% | 17% | 0% | 8%
CCn1c(-c2ccncc2)nc2cnccc21 [SB-735216] | 0% | 24% | 8% | 0% | 4% | 0% | 24% | 17% | 19% | 3%
COc1ccc(NC(=O)c2ccc(-c3cc(-c4nnc(C)o4)ccc3C)cc2)cc1 [GW595885] | 5% | 0% | 14% | 34% | 0% | 0% | 0% | 10% | 1% | 11%
COc1ccc(Nc2nccc(N3CCC(NC(=O)c4cccc(NC(C)=O)c4)C3)n2)cc1 (stereo not shown) [GSK1379732] | 1% | 1% | 0% | 40% | 0% | 0% | 9% | 16% | 0% | 0%
CC(C)N1CCC(n2cnc(-c3ccc(F)cc3)c2-c2ccnc(N)n2)CC1 [SB-223132] | 51% | 5% | 32% | 2% | 10% | 0% | 0% | 9% | 0% | 5%
Cc1ccc(C)c(NC(=O)NCCNc2ccnc(Nc3ccc(F)cc3)n2)c1 [GSK1379878] | 15% | 0% | 20% | 33% | 0% | 0% | 0% | 0% | 0% | 1%
CCc1nc(-c2cccc(N(C)S(=O)(=O)c3ccccc3)c2)c(-c2ccnc(Nc3ccc(N4CCN(C(C)=O)CC4)nc3)n2)s1 [GSK1645895] | 0% | 0% | 0% | 64% | 0% | 0% | 0% | 15% | 60% | 31%
Nc1nc(-c2ccc3c(N)n[nH]c3c2)cc(N2CCC[C@@H](C(=O)Nc3ccccc3)C2)n1.O=C(O)C(F)(F)F.O=C(O)C(F)(F)F [GSK2288359] | 34% | 0% | 29% | 0% | 0% | 0% | 10% | 0% | 5% | 5%
CSc1nn2c(=O)cc(N3CCOCC3)nc2n1Cc1cccc(Cl)c1Cl [GSK2347225] | 11% | 45% | 29% | 52% | 19% | 1% | 0% | 6% | 0% | 17%
c1ccc(-c2ccc3c(-c4ccnc(Nc5ccc6c(c5)OCCO6)n4)cnn3n2)cc1 [GW818941] | 26% | 11% | 27% | 12% | 0% | 0% | 12% | 8% | 0% | 9%
CCCc1ccc(S(=O)(=O)NC2CCN(c3ccnc(Nc4ccc(OC)cc4)n3)C2)cc1 (stereo not shown) [GSK1379737] | 0% | 0% | 0% | 30% | 0% | 0% | 8% | 0% | 0% | 6%
